Set-up in all cases: scale not given: direction of the effect not stated beside the values
The target in experiment [1] is Protein translocase subunit SecA (Escherichia coli (strain K12)) (UniProt P10408). As to the kind of experiment: Assay to Identify E. coli SecA ATPase Inhibitors. Type of experiment: functional. The note with it: 30 µM.
In experiment [2] the target is T1, Ubiquitin-activating enzyme e1, putative (Leishmania donovani (strain BPK282A1)) (UniProt E9BSI1).
T1 sequence (whole entry): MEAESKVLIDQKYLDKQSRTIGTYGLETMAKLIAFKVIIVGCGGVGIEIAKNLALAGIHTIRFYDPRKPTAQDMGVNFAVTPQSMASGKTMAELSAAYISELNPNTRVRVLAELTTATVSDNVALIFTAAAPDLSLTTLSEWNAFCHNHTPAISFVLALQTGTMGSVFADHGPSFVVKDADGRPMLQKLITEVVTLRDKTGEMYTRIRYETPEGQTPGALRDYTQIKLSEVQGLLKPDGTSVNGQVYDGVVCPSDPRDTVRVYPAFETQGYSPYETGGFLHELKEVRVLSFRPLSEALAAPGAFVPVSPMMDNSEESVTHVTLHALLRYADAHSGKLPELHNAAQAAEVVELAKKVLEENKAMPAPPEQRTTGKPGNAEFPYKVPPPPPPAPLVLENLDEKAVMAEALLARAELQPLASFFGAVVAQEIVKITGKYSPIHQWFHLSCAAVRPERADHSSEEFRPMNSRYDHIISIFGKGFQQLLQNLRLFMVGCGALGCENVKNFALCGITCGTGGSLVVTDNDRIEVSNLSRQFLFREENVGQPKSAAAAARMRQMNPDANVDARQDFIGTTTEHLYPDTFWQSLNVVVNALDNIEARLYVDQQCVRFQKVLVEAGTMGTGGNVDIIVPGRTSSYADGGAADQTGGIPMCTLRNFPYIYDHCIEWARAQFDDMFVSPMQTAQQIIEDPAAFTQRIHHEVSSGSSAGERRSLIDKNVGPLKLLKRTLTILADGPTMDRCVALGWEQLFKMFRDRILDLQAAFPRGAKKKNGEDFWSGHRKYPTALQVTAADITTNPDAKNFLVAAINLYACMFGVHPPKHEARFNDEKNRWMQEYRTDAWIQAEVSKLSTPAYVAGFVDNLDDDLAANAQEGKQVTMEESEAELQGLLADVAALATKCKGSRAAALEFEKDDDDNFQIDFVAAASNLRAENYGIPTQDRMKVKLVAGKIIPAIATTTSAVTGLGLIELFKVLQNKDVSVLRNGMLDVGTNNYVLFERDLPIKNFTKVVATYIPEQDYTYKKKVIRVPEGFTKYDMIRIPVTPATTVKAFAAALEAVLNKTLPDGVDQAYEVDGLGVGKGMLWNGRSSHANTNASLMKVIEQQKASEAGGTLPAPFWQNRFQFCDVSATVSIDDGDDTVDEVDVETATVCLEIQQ
As to the kind of experiment: Leishmania donovani Ubiquitin Activating Enzyme (LdE1). Type of experiment: functional. The note with it: 30 µM.

For experiment [3], the target named is AMP-activated protein kinase, AMPK (Homo sapiens) (UniProt P54646+O43741+P54619+Q9UGJ0+Q9Y478+Q13131+Q9UGI9). The experiment is described as follows: AMP-dependent Kinase enzyme assay. An in vitro enzyme assay that detects ADP turnover that is directly proportional to AMPK activity. This uses naive AMPK that is activated during the assay with MK-8722. Type of experiment: functional. The settings on record: 30 µM.

Experiment [4] deals with Sialic acid-binding Ig-like lectin 9 (Homo sapiens) (UniProt Q9Y336). The experiment is described as follows: Hs-Siglec9 ALPHAscreen SOP 20170721. The note with it: 10 µM.
Sialic acid-binding Ig-like lectin 9 (Homo sapiens), sequence (Q9Y336 whole entry): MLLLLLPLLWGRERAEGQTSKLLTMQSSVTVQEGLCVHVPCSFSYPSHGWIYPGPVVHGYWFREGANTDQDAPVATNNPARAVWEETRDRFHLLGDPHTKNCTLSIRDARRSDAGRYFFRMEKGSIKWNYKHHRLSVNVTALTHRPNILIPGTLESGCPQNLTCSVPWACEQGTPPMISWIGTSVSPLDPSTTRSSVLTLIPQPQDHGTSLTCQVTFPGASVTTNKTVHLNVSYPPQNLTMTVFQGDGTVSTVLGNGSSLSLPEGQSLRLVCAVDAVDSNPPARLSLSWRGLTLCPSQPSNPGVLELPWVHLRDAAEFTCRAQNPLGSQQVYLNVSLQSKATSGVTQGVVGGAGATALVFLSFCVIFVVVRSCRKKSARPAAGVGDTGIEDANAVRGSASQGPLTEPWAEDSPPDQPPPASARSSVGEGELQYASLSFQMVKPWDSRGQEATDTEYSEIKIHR
Another experiment deals with Trypanosoma cruzi. As to the kind of experiment: Trypanosoma cruzi phosphomannomutase and mannose-1-phosphate guanylyltransferase assay. Type of experiment: functional. The settings on record: 10 µM.
Experiment [5] concerns the target T2, Arginase-2, mitochondrial (Homo sapiens) (UniProt P78540).
T2 sequence (whole entry): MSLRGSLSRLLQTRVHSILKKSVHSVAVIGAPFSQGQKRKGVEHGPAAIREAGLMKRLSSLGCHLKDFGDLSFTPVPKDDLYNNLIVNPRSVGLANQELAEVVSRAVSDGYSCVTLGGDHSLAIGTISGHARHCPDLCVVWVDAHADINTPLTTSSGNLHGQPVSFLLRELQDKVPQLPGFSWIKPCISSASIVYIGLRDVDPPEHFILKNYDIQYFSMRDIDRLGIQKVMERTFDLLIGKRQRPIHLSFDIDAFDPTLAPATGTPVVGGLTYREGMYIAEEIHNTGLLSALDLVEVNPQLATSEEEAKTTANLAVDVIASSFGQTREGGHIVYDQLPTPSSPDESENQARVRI
The experiment is described as follows: in vitro enzyme assay to detect the production of urea directly proportional to the activity of Arginase II. Further: in the data most compounds retested in dose-response had high values. Type of experiment: functional. The settings on record: 33.3 µM.

The target in experiment [6] is T3, Proteasome subunit beta (Trypanosoma cruzi) (UniProt O96673).
T3 sequence (whole entry): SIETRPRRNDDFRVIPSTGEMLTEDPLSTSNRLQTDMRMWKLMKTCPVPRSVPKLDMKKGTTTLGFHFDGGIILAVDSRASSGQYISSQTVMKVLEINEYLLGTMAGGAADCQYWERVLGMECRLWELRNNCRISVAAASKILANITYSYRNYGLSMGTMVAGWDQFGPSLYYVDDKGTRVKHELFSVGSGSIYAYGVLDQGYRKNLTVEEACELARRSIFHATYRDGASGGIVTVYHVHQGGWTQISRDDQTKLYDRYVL
The experiment is described as follows: Trypanosoma cruzi proteasome chymotrypsin-like activity (TcProtChymo) assay. Further: in the data most compounds retested in dose-response had high values. Type of experiment: functional. The settings on record: 9.37 µM.

The species entered for another experiment is Homo sapiens. As to the kind of experiment: To identify inhibition of the IFN signalling (Jak-Stat) pathway via expression of an eGFP reporter gene under the control of an IFN-stimulated response element (ISRE) containing MxA promoter. Type of experiment: functional. The note with it: 30 µM. (Reporter assays use an easily measured gene product as a stand-in for the process of interest.)

In experiment [7] the target is T4, Tyrosyl-tRNA synthetase, putative (Trypanosoma cruzi (strain CL Brener)) (UniProt Q4DSP6).
T4 sequence (whole entry): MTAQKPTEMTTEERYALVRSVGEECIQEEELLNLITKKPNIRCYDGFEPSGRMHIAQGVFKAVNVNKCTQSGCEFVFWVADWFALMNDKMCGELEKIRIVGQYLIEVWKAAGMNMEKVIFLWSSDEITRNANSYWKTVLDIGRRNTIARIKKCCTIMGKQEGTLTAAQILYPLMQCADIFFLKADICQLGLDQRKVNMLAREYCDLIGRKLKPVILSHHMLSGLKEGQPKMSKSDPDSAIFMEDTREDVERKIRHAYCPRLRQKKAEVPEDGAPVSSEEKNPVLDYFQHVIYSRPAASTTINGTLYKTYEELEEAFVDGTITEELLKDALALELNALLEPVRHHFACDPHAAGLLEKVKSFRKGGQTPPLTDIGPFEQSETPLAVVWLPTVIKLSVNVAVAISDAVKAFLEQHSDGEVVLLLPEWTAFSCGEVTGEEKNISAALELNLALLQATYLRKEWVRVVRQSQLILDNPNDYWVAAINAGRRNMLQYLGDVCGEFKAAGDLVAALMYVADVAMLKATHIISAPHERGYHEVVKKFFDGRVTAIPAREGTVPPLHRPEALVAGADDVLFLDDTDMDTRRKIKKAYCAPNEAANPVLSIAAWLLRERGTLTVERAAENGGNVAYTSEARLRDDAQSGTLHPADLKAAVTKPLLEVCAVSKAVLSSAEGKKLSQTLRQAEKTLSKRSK
The experiment is described as follows: Trypanosoma cruzi tyrosyl tRNA synthetase (TcYRS) _High Tyrosine SOP. Further: in the data most compounds retested in dose-response had high values. Type of experiment: functional. The settings on record: 30 µM.

Experiment [8] concerns the target T4, Tyrosyl-tRNA synthetase, putative (Trypanosoma cruzi (strain CL Brener)). The experiment is described as follows: Trypanosoma cruzi tyrosyl tRNA synthetase (TcYRS) SOP. Type of experiment: functional. The note with it: 30 µM.
In experiment [9] the target is Chromo domain-containing protein 1 (Saccharomyces cerevisiae (strain ATCC 204508 / S288c) (Baker's yeast)) (UniProt P32657). The experiment is described as follows: ScCHD-1 Enzyme Inhibition Assay. Further: in the data most compounds retested in dose-response had high values. Type of experiment: functional. The note with it: 30 µM.
Chromo domain-containing protein 1 (Saccharomyces cerevisiae (strain ATCC 204508 / S288c) (Baker's yeast)), sequence (P32657 whole entry, the tested form may be a part): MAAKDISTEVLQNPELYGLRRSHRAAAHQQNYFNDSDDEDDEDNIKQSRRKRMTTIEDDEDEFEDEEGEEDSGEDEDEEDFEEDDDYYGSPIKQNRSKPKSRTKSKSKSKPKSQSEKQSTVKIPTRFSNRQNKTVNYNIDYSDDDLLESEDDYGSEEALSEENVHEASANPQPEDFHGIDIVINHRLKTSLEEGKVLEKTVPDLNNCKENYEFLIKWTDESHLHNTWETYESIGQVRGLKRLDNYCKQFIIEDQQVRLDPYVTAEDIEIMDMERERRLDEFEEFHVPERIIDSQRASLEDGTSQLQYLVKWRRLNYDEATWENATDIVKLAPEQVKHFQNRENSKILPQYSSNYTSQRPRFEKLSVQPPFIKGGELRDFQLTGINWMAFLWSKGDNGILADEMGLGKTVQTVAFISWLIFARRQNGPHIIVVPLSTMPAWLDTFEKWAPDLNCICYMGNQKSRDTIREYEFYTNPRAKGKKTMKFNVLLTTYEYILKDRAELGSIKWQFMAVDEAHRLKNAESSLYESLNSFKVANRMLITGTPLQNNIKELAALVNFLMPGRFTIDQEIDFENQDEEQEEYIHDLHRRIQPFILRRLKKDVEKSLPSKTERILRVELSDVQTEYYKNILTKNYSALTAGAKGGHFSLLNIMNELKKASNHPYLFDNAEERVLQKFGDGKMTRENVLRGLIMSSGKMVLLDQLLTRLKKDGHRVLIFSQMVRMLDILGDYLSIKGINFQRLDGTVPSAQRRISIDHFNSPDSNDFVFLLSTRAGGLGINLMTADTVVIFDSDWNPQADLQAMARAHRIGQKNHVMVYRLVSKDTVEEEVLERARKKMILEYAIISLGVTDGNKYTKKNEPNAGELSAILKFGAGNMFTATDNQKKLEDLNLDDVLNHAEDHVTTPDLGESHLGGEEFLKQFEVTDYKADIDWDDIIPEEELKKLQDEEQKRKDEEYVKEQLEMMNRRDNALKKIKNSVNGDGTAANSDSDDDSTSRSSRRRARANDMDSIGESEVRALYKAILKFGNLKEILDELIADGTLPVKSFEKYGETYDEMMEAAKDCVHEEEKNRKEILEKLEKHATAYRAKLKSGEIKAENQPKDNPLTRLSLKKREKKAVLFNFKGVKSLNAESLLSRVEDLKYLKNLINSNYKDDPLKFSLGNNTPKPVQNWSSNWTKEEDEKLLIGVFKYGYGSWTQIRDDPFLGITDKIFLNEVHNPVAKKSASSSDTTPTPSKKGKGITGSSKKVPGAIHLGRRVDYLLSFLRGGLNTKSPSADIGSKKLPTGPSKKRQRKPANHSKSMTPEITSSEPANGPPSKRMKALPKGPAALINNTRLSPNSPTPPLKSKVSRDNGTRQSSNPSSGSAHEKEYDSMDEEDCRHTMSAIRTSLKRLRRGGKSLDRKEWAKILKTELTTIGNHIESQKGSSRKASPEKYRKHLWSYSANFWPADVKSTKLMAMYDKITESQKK

SMILES strings stand for the structures. For some of these results: Measured potencies and affinities stand elsewhere.

Protein translocase subunit SecA (Escherichia coli (strain K12)), sequence (P10408 whole entry): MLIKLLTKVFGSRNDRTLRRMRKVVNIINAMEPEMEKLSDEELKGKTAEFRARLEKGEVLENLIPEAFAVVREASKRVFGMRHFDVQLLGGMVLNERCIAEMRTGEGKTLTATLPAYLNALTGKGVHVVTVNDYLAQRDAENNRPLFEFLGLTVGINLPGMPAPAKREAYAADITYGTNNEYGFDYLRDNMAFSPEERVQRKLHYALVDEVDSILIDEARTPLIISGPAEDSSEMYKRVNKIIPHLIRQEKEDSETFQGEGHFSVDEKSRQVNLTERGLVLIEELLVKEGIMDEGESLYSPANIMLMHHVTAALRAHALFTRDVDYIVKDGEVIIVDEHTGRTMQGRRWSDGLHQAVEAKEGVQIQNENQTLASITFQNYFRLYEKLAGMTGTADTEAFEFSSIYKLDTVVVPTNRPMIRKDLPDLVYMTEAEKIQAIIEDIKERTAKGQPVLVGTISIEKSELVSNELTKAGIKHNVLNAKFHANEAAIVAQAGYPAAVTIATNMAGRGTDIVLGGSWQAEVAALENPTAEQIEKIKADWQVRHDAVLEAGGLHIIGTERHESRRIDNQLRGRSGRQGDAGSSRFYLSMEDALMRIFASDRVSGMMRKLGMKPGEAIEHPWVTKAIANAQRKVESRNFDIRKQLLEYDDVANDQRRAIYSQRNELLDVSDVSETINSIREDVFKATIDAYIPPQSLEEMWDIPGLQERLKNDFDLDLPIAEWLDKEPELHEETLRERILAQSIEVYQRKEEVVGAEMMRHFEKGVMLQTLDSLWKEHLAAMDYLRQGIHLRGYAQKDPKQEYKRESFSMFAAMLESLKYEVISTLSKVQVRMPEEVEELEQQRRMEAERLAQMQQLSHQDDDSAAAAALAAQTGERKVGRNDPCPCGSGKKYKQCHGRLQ

For `Clc1ccccc1C1(c2ccnc(-c3ccncc3)n2)CCNCC1`, the Percent Effect is -0.572% in experiment [1]; 7.79% in experiment [2]; 3.38% in experiment [3]; 10.4% in [4]; -2.26% with Trypanosoma cruzi; -8.28% in [5]. The Percent Effect in [6] worked out at 17%; in the experiment filed under Homo sapiens it was 16.3%; in [7], 6.45%; in experiment [8], 13.6%; in experiment [9], 2.54%.

Regarding `COCc1noc(C2(c3ccc(Br)cc3)CCOCC2)n1`, the Percent Effect in experiment [1] was -2.85%; in [2] it was -2.7%; in [3], 1.95%; in experiment [4] it was -4.39%; with Trypanosoma cruzi it was -6.95%; in experiment [5] it was 1.91%. The Percent Effect in [6] was 9.83%; in the experiment listed under Homo sapiens, 4.48%; in [7] it was -1.59%; in [8] it was 4.88%; in experiment [9], -3.06%.

Take `Cc1cnn(CCNCc2nc(Cc3ccccc3)no2)c1`: the Percent Effect is -0.787% in [1]; 0% in experiment [2]; -3.33% in experiment [3]; -0.739% in [4]; -1.32% with Trypanosoma cruzi; 5.75% in experiment [5]. Moreover, the Percent Effect in experiment [6] came to 5.51%; in the experiment listed under Homo sapiens it was 13.2%; in [7], 5.39%; in experiment [8], 7.32%; in experiment [9], 2.72%.

Consider `CCCc1nc(CN2CCCC2Cn2cncn2)cs1` (stereo not drawn), for which the Percent Effect was -3.84% in experiment [1]; 12.7% in [2]; -5.8% in experiment [3]; 9.38% in experiment [4]; 3.87% in the experiment with Trypanosoma cruzi; -24.3% in experiment [5]. Further, the Percent Effect is 5.98% in experiment [6]; 4.39% in the experiment listed under Homo sapiens; 10.3% in experiment [7]; 24.1% in [8]; -3.42% in [9].

For the compound `OCC1CCCN1c1cc(NCCNc2ccccn2)ncn1` (stereo not drawn), the Percent Effect is -3.44% in experiment [1]; 5.48% in experiment [2]; -4.46% in [3]; -5.01% in [4]; 1.18% in the experiment with Trypanosoma cruzi; 3.64% in experiment [5]. The Percent Effect in experiment [6] is 20.4%; in the experiment filed under Homo sapiens, 22.1%; in experiment [7], 2.15%; in experiment [8], 10%; in experiment [9], -7.12%.

`CC(C)NC(=O)Nc1ccc(CS(=O)(=O)C(C)(C)C)cc1`: the Percent Effect in experiment [1] was -3.43%; in [2] it was 2.63%; in experiment [3], 7.37%; in experiment [4], 5.76%; in the experiment on Trypanosoma cruzi it was -2.82%; in [5], -2.37%. Moreover, the Percent Effect in experiment [6] was 23.1%; in the experiment filed under Homo sapiens, 7.3%; in experiment [7], 2.13%; in experiment [8], 10.4%; in experiment [9], -2.88%.

In the case of `COc1cccc(S(=O)(=O)N2CCn3cnc(COCC4CC4)c3C2)c1`, the Percent Effect in experiment [1] is -2.27%; in [2] it was 2.67%; in experiment [3], 2.22%; in experiment [4], 0.793%; with Trypanosoma cruzi it was 0.386%; in [5], -33.1%. Moreover, the Percent Effect was 3.93% in [6]; 7.62% in the experiment filed under Homo sapiens; 3.12% in experiment [7]; 5% in experiment [8]; -4.77% in [9].

As for `Cc1cnn(CC2CCCN2C(=O)c2cccc(CC#N)c2)c1` (stereo not drawn), the Percent Effect is -3.75% in experiment [1]; 2.53% in experiment [2]; 0.139% in experiment [3]; -0.305% in experiment [4]; 8.03% in the experiment with Trypanosoma cruzi; 0% in [5]. Also, the Percent Effect in [6] was -0.0819%; in the experiment filed under Homo sapiens, -5.56%; in experiment [7], 0.493%; in [8] it was 1.27%; in [9], -2.19%.

The values are drawn from ChEMBL document CHEMBL3988442, “University of Dundee, Small-Polar-MMV Screening Library” (2021).
